Screens deposited in PubChem by several laboratories.
Compounds with a hit are over-represented: about 1.9% of the library has one in this group of screens.
sdo1 growth: sdo1-depleted yeast growth rescue. S. cerevisiae sdo1-depleted JHY4D growth rescue, OD600 30 h; stronger effect = higher value; pdr5 snq2 efflux-pump mutant strain. z-score at 10 µM. hit rate 0.21% among 140,000;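 active means z-score above 3 at both the 24 hr and the 30 hr optical density reads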;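 further: z-score against mean and SD of all compound wells on the same plate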
sEH activator: increases human soluble epoxide hydrolase activity | hit rate 0.04% among 91,000 | activation, % at 2 µM | purified human sEH enzymatic activity, activator screen; in the data active means activation above about 37%
Target sequence (P34913 whole entry, looked up): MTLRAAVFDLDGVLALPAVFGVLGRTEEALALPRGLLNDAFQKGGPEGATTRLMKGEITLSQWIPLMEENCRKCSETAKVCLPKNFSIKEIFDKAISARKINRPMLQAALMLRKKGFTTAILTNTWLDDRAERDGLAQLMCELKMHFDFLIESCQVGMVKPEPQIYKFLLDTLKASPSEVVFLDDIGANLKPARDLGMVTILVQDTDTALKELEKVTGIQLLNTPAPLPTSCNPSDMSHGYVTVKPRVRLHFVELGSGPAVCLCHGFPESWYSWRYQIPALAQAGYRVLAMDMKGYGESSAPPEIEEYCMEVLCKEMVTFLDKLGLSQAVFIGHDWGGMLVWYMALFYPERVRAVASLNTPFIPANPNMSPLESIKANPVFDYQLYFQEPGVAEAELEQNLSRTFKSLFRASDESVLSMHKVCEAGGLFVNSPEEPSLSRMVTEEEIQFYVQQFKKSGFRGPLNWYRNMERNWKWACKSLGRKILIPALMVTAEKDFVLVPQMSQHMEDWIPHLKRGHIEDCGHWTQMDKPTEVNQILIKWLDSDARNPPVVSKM
sEH inh: inhibitors of human soluble epoxide hydrolase; inhibition, % at 2 µM; recombinant human sEH enzymatic activity assay; P34913; hit rate 0.34% among 91,000; in the data active means inhibition above about 80%
Measles CPE: protection of cells from measles virus; AID 841; hit rate 1.5% among 140,000; Measles virus-infected cells, CPE protection, absorbance; protection (pct of control), % at 4 µM; in the data active means protection mostly above about 24%, no sharp cut-off; inactive means mostly below about 26%
* = called active by the depositor; . = no result given.

SMILES	sdo1 growth	sEH activator	sEH inh	Measles CPE
Cc1c(C(=O)N(C)Cc2ccccc2)oc2ccc(S(=O)(=O)N3CCCC3)cc12	-1.1	11	-10	81*
CCOc1ccccc1C1C2C(=O)N(c3ccccc3)C(=O)C2ON1c1ccccc1 (configuration not stated)	0.72	18	-19	47*
CC(C)c1nc(-c2ccc([N+](=O)[O-])cc2)cs1	0.14	.	.	4
Cc1[nH]c2ccccc2c1C(=O)CN1CCN(C/C=C/c2ccccc2)CC1	-0.43	-5	6	36
CC1(C)C(=O)OC(c2cccn2-c2cccc([N+](=O)[O-])c2)C2(CCCCC2)C1=O (configuration not stated)	-0.82	.	.	6
COc1ccc(Nc2nc(N3CCCC3)c3ccccc3n2)cc1	-0.49	.	.	63*
CCCCCCc1ccc(OCC(=O)O)cc1OCC(=O)O	0.3	8	-6	5
Cc1ccc(N2C(=O)CC3(CC4C=CC3C4)C2=O)cc1 (configuration not stated)	-1.2	.	.	53*
O=C(NN=C1CCCCCCC1)C(=O)NC1CCCCC1	-0.52	-9	9	6
NC(=O)CC1(CC(=O)O)CCCCC1	0.92	3	-3	68*
Cc1cc(C)c(-c2csc(NC(=O)C3=NN(c4ccccc4)C(=O)CC3)n2)c(C)c1	-1.8	.	.	34
Cc1cccc2nc(C(F)(F)F)nc(=O)n12	0.42	3	-3	43*
CC1(C)N=C(SCC(=O)Nc2ccc(Cl)cc2Cl)C(c2ccccc2)=N1	-0.88	2	-2	9
COc1ccc(NC(=O)c2cccs2)cc1	1.2	-2	7	27
O=C(NC1CC2CCCC(C1)N2C1CC1)NC12CC3CC(CC(C3)C1)C2 (configuration not stated)	.	-99	99*	.
Cc1cc(F)ccc1S(=O)(=O)Nc1ccccc1C(=O)Nc1ccc2[nH]c(=O)[nH]c2c1	0.43	.	.	1
Cc1ccc(Cn2c(SCCN3CCCCC3)nc3c2c(=O)n(C)c(=O)n3C)cc1	0.45	0	0	10
O=C(CSc1nnc(NC(=O)c2ccccc2Cl)s1)Nc1ccc2c(c1)oc1ccccc12	-0.99	.	.	29
O=C(NCC1CCCO1)C(c1cccs1)N(Cc1ccccc1)C(=O)c1ccc(-c2ccccc2)[nH]1 (configuration not stated)	-0.64	.	.	11
COc1ccc2cc3cc(C(=O)NCCc4ccc(OC)c(OC)c4)oc3nc2c1	-1.4	2	-3	3
O=C(C1CCC1)N1CCC(c2nc3c(nnn3Cc3c(F)cccc3Cl)c(=O)[nH]2)CC1	-0.37	7	-5	41*
CC(C)c1ccc(NC(=O)NC2CCN(CC(=O)Nc3cccc4ccccc34)CC2)cc1	1.2	-89	90*	28
O=C(O)c1ccc(N2C(=O)C3ON(c4ccccc4)C(c4ccccc4F)C3C2=O)cc1 (configuration not stated)	0.53	44*	-48	31
CCOC(=O)Nc1sc(NS(=O)(=O)c2ccccc2)nc1C	1.4	-2	3	11
O=C(NC1CCCCC1)N1CCC(c2nc3ccc(Cl)cc3[nH]2)CC1	0.69	-5	5	.
SMILES	sdo1 growth	sEH activator	sEH inh	Measles CPE
Cc1nc(-c2cccnc2)sc1C(=O)Nc1ccc(F)cc1F	0.43	2	4	25
Cc1ccc(-c2csc3ncnc(SCC(=O)c4ccc5c(c4)OCCO5)c23)cc1	-0.32	16	-17	7
Cc1ccc(-n2ncc3c(SCc4ccccc4)ncnc32)cc1	0.54	.	.	35*
Cc1cc(C)c2oc(C(=O)Nc3ccc(S(=O)(=O)N4CCC(C)CC4)cc3)cc(=O)c2c1	0.16	.	.	56*
COC(=O)N/N=C/c1ccc([N+](=O)[O-])s1	-0.69	.	.	4
CCOC(=O)N1CCN(CC(O)COCCC23CC4CC(CC(C4)C2)C3)CC1 (configuration not stated)	-2	-2	0	5
CC(C)Sc1oc(-c2ccco2)nc1S(=O)(=O)c1ccccc1	-1.1	-7	8	30*
Cc1ccc(C(C)NC(=O)c2ccco2)cc1C (configuration not stated)	0.05	.	.	6
CCOC(=O)Cc1nnc(NC(=O)COc2ccc(OC)cc2)s1	-0.17	0	-1	23*
COC(=O)c1[nH]c2ccccc2c1NC(=O)Oc1ccccc1	-1	-13	13	23
CC(C)[C@H](NC(=O)Nc1cccc(C(F)(F)F)c1)C(=O)O	2.2	16	-18	27*
Fc1ccccc1CSc1nnc(-c2cccs2)o1	-1.1	13	-12	4
Cc1nn(-c2ccccc2)c2nc(C(F)(F)F)[nH]c(=O)c12	0.71	.	.	41*
C1=CCC(/C=N/n2cnnc2)CC1 (configuration not stated)	-0.09	.	.	31*
